Source: PubChem
Hits are enriched below; roughly 3.4% of the tested compounds scored in any of these assays.
AmpC inh no detg – qHTS Inhibitors of AmpC Beta-Lactamase (assay without detergent); P00811; AmpC nitrocefin hydrolysis, absorbance 480 nm, 0.0001% Triton; Potency, µM (titrated, usually from 57.1 µM), hits mostly inhibitors; 330,000 tested, 0.52% active; AID 485341, 2010; also: nearly all actives have a fitted effect of over 20% in size
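AmpC (5.3 nM in the dispensed reagent) in 20 mM phosphate pH 7.0 with 0.01% (detergent screen) or 0.0001% Triton X-100 was preincubated with compounds for 15 min at room temperature. Nitrocefin was then added from an 800 uM solution, and hydrolysis was followed at 480 nm.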
Sm TGR inh – qHTS Assay for the Inhibitors of Schistosoma Mansoni Peroxiredoxins | Schistosoma mansoni thioredoxin glutathione reductase (TGR), Q962Y6 | purified TGR, DTNB reduction, TNB absorbance 405 nm | Potency, µM (top dose mostly 114 µM), most hits filed as inhibitors | 360,000 tested, 3% active | AID 485364, 2010; also: nearly all actives have a fitted effect of over 60% in size
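TGR 20 nM + NADPH 100 uM (dispensed conc.), cpd preinc 15 min RT; start with NADPH (500 uM addition) then DTNB (15 mM addition). Kinetic TNB absorbance, 405 nm filter. Four-parameter Hill fit across titration.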
RE007 growth inh – qHTS Assay for Inhibitors of the HIV-1 protein Vpr. Potency, µM (doses to about 92.2 µM), actives largely listed as inhibitors. S. pombe RE007 Vpr strain, BacTiter-Glo ATP luminescence, 24 h. 360,000 tested, 0.21% active; active = well fitted falling curve with a large enough effect; inconclusive = small, poorly fitted or top-dose-only effect; inactive = no such curve, though single readings can be large or run the other way; also: nearly all actives have a fitted effect of over 50% in size
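Fission yeast RE007 carrying one integrated HIV-1 vpr copy, seeded at OD 0.01 in PMG+AL medium with 23 nL pinned compound. Grown 24 h at 30 degrees; viability read by BacTiter-Glo luminescence after 5 min.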
Giardia FBPA inh-1 – qHTS Assay for Inhibitors of Fructose-1,6-bisphosphate Aldolase from Giardia Lamblia; purified Giardia FBPA; Potency, µM (titrated, usually from 59.6 µM), usual class: inhibitors; 290,000 tested, 0.71% active; AID 2451, 2010; also: nearly all actives have a fitted effect of over 55% in size
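40 nM FBPA preincubated 10 min at RT with compound (up to 57.5 uM final), then substrate plus GAPDH/TPI/NAD/arsenate coupling and diaphorase/resazurin added. Fluorescence read after 20 min at RT, 525/598 nm.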
AmpC inh detg – qHTS Inhibitors of AmpC Beta-Lactamase (assay with detergent); P00811; AmpC hydrolysis of nitrocefin, absorbance 480 nm, 0.01% Triton; Potency, µM (doses to about 114 µM), usual class: inhibitors; 370,000 tested, 0.041% active; AID 485294, 2010; also: nearly all actives have a fitted effect of over 25% in size
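AmpC (5.3 nM in the dispensed reagent) in 20 mM phosphate pH 7.0 with 0.01% (detergent screen) or 0.0001% Triton X-100 was preincubated with compounds for 15 min at room temperature. Nitrocefin was then added from an 800 uM solution, and hydrolysis was followed at 480 nm.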
Giardia growth – qHTS Assay for Inhibitors of Fructose-1,6-bisphosphate Aldolase from Giardia Lamblia: Giardia lamblia growth inhibition; 1,500 tested, 5% active; shares compounds with Giardia FBPA inh-1; Potency, µM (highest dose often 57.5 µM), actives largely listed as inhibitors; Giardia lamblia trophozoite growth inhibition;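 also: trophozoites exposed to compound for 48 h at 37 °C; nearly all actives have a fitted effect of over 70% in size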
Mammalian tox – qHTS Assay for Inhibitors of Fructose-1,6-bisphosphate Aldolase from Giardia Lamblia: Mammalian cellular toxicity | shares compounds with Giardia FBPA inh-1 | mammalian cell viability counter-screen, qHTS | Potency, µM (doses to about 57.5 µM), actives largely listed as inhibitors | 1,500 tested, 4% active;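 also: Chinese hamster ovary cells used as mammalian cytotoxicity surrogate; viability measured as cellular ATP by luminescence; compound exposure lasted 48 h before reading; nearly all actives have a fitted effect of over 60% in size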
Giardia FBPA inh-2 – qHTS Assay for Inhibitors of Fructose-1,6-bisphosphate Aldolase from Giardia Lamblia: Primary screen confirmation. Potency, µM (series often up to 57.5 µM), actives largely listed as inhibitors. 1,500 tested, 5% active. shares compounds with Giardia FBPA inh-1. purified Giardia aldolase enzyme activity, qHTS; also: nearly all actives have a fitted effect of over 45% in size
Rabbit aldolase – qHTS Assay for Inhibitors of Fructose-1,6-bisphosphate Aldolase from Giardia Lamblia: Rabbit FBPA Selectivity. shares compounds with Giardia FBPA inh-1. Rabbit muscle FBPA enzyme inhibition, selectivity counter-screen. Potency, µM (doses to about 57.5 µM), usual class: inhibitors. 1,500 tested, 4% active; also: nearly all actives have a fitted effect of over 60% in size
Target sequence (P00883 whole entry, looked up): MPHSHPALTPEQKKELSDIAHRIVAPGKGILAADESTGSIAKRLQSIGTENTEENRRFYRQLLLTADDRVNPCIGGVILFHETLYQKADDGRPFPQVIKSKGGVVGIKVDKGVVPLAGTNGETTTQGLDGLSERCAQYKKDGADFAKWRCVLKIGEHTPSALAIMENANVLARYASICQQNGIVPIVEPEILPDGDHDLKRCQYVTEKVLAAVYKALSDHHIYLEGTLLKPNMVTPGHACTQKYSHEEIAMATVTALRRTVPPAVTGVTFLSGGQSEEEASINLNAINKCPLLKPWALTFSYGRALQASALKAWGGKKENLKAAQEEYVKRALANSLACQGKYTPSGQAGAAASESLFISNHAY
GAPDH counter – qHTS Assay for Inhibitors of Fructose-1,6-bisphosphate Aldolase from Giardia Lamblia: Coupling assay counterscreen confirmation; shares compounds with Giardia FBPA inh-1; GAPDH coupling enzyme counterscreen, biochemical, qHTS; Potency, µM (titrated, usually from 57.5 µM), usual class: inhibitors; 1,500 tested, 6% active; AID 2795, 2010; also: nearly all actives have a fitted effect of over 55% in size
Of the large screens only hits and unclear results are named; the others gave an inactive call (follow-up assays come after a bar, where shown); [ ] = remark or other dose. Unless noted, calls follow the shape of the dose curve; as a rule, active = well fitted curve in the direction sought with a large enough effect; inconclusive = small, poorly fitted or top-dose-only effect, or another doubt; inactive = no such curve, though single readings can be large; an effect the other way counts as inactive or inconclusive.

Fc1ccc(CN2CCN(C(c3ccccc3)c3ccccc3)CC2)cc1	Giardia FBPA inh-1 25µM, AmpC inh detg inconclusive | Giardia growth inconclusive | Mammalian tox inactive | Giardia FBPA inh-2 inactive | Rabbit aldolase inactive | GAPDH counter inactive
O=C(Cc1ccccc1)N1CCN(CCCc2ccccc2)CC1	Giardia FBPA inh-1 25µM | Giardia growth inactive | Mammalian tox inactive | Giardia FBPA inh-2 inactive | Rabbit aldolase inactive | GAPDH counter inactive
COc1ccc(N2CCC(CNC(=S)Nc3cc(C)ccc3C)C2)cc1 (centres undefined)	none
O=C(Cc1ccccc1)N1CCN(Cc2ccc(F)cc2)CC1	Giardia FBPA inh-1 28µM, AmpC inh detg inconclusive | Giardia growth inactive[10.4 µM] | Mammalian tox inactive | Giardia FBPA inh-2 inactive | Rabbit aldolase inactive | GAPDH counter inactive
COc1ccc(OC)c(CNc2ncc(-c3cccc([N+](=O)[O-])c3)n2C)c1	Giardia FBPA inh-1 28µM, AmpC inh detg inconclusive | Giardia growth inconclusive | Mammalian tox inactive | Giardia FBPA inh-2 inactive | Rabbit aldolase inactive | GAPDH counter inactive
Cn1c(=O)c2c([nH]c(=S)n2Cc2ccc(Cl)cc2)n(C)c1=O	Giardia FBPA inh-1 8.9µM | Giardia growth inactive | Mammalian tox inactive | Giardia FBPA inh-2 inactive | Rabbit aldolase inactive | GAPDH counter inactive
Cc1oc(C)c2c(=O)ccc3c(c12)OC(N)=C(C#N)C3c1ccccc1Cl (centres undefined)	Sm TGR inh inconclusive, Giardia FBPA inh-1 11µM | Giardia growth inactive | Mammalian tox inactive | Giardia FBPA inh-2 inactive | Rabbit aldolase inactive | GAPDH counter inactive
CCc1cc(C(=O)Nc2ccccc2)cs1	RE007 growth inh inconclusive, AmpC inh detg inconclusive
Cn1c(-c2ccc(F)cc2)cnc1NCc1ccccc1F	Sm TGR inh inconclusive, Giardia FBPA inh-1 28µM, AmpC inh detg inconclusive | Giardia growth inactive[10.4 µM] | Mammalian tox inactive | Giardia FBPA inh-2 inactive | Rabbit aldolase inactive | GAPDH counter inactive
CCOC(=O)c1ccc(Nc2c(-c3ccc(N(C)C)cc3)nc3nc[nH]n23)cc1	none (no result: AmpC inh no detg, RE007 growth inh, Giardia FBPA inh-1)
C=CCn1c(SCC(=O)NCc2ccco2)nc2sc3c(c2c1=O)CCCC3	AmpC inh detg inconclusive
Cc1ccc(NS(=O)(=O)c2ccc3c(c2)CC(=O)N3)cc1F	AmpC inh detg inconclusive (no result: Giardia FBPA inh-1)
Cc1ccc(C)c(/C=N/Nc2nc3ccccc3c(=O)n2O)c1	Giardia FBPA inh-1 16µM | Giardia growth inconclusive | Mammalian tox inactive | Giardia FBPA inh-2 inactive | Rabbit aldolase inactive | GAPDH counter inactive
Clc1ccccc1CN1CCN(CCCc2ccccc2)CC1	Giardia FBPA inh-1 20µM | Giardia growth inactive | Mammalian tox inactive | Giardia FBPA inh-2 inactive | Rabbit aldolase inactive | GAPDH counter inactive
COc1ccc(CC(=O)NNC(=O)[C@@H]2CCCC[C@@H]2C(=O)O)cc1	none (no result: Giardia FBPA inh-1)
